An excerpt weighted towards active compounds, which were near 2.3% of everything screened.
ADAM17 inh: ADAM17 inhibition, QFRET primary screen; actives 0.83% (n = 370,000); inhibition, % at 6.95 µM; recombinant ADAM17, EDANS/DABCYL FRET peptide cleavage; AID 720648;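 active = inhibition above the mean of compounds lying between control limits plus 3 SD, set per campaign, cut at about 8.5% in these data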;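 note: 0% = DMSO-only wells as the low control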
KLK7 zymogen act: activates the human kallikrein-7 zymogen; P49862; purified proKLK7, EDANS-DABCYL substrate fluorescence; 100% is mature enzyme control, 0% vehicle; actives 0.9% (n = 370,000); activation, % at 7 µM;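 active = activation above the mean of all tested compounds plus 3 SD, computed per campaign excluding outliers beyond control limits, cut at about 13% in these data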
ADAM10 inh: ADAM10 inhibition, QFRET primary screen; O14672; recombinant ADAM10, EDANS/DABCYL FRET peptide cleavage, 3 h; inhibition, % at 7 µM; actives 0.62% (n = 370,000); AID 720582;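 active = inhibition above a per-campaign cutoff equal to the mean of compounds falling between control-based bounds plus 3 SD, cut at about 20% in these data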;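 note: 0% = DMSO wells while the 100% control is not disclosed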
Target sequence (O14672 214-748 limits assumed): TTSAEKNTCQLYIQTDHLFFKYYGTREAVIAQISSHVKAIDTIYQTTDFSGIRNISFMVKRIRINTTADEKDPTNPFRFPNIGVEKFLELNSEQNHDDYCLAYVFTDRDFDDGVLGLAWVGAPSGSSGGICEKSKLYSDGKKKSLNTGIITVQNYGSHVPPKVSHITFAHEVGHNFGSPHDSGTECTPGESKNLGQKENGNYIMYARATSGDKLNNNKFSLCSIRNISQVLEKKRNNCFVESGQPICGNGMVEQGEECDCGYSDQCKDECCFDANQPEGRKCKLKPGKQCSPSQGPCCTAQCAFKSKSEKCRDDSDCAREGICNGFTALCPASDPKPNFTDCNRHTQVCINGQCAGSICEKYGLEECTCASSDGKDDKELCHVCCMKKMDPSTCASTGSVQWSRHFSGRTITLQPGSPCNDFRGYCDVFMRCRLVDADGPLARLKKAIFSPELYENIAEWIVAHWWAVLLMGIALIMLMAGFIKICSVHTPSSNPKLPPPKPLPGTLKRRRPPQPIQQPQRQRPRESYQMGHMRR
V-ATPase pH: yeast V-ATPase proton transport regulation by pHLuorin; S. cerevisiae, pHLuorin cytosolic pH fluorescence; response, % at 10 µM; actives 0.37% (n = 350,000); in the data active = response mostly above about 7.3%, no sharp cut-off; inactive = mostly below about 5.4%; note: actives read high
KLK7 act conf: proKLK7 activation, confirmation; shares compounds with KLK7 zymogen act; purified proKLK7, EDANS-DABCYL substrate fluorescence; scaled: vehicle 0, mature enzyme 100; activation, % at 7 µM; actives 68% (n = 3,200);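 active = activation, as change over the incubation, above the mean of all tested compounds plus 3 SD, cut at about 13% in these data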
EDANS-DABCYL int: counter-screen for kallikrein-7 activators: EDANS-DABCYL optical interference; shares compounds with KLK7 zymogen act; EDANS-DABCYL substrate fluorescence interference, no enzyme, 4 h; solvent 0%, active enzyme control 100%; activation, % at 7 µM; actives 80% (n = 3,200); AID 686952;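 active = activation above the all-compound mean plus 3 SD, ignoring values outside control-based bounds, cut at about 4.8% in these data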;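 note: value is the 4 h activation minus the activation read at time zero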
K7 EDANS ctr: optically interferes with EDANS-DABCYL fluorescence, kallikrein-7 activator counter-screen. shares compounds with KLK7 zymogen act. EDANS-DABCYL peptide fluorescence interference, no enzyme. EC50, µM. actives 20% (n = 250);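 active = compounds that raise the fluorescence signal in this interference counterscreen, with EC50 at or below 10 µM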;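 note: intact quenched peptide substrate alone read at 355 nm excitation and 520 nm emission; signal is fluorescence gain from T0 to T4 after four hours at room temperature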
The depositor's hits bear a star; i = inactive; . = not tested or not shown.

SMILES	ADAM17 inh	KLK7 zymogen act	ADAM10 inh	V-ATPase pH	KLK7 act conf	EDANS-DABCYL int	others
Cc1[nH]c2ccccc2c1C(=O)c1c(N)[nH]c(C(=O)c2ccc(Br)cc2)c1-c1ccc(Br)cc1	2	0	4	.	.	.
Nc1ccc(-c2nc3ccc(N)cc3[nH]2)cc1	i	87*	i	-4	69*	75*
CC1(C)CC(=O)C2=C(C1)NC(=O)NC2c1ccccc1 (stereo unspecified)	-6	0	-12	-1	.	.
COC(=O)Cc1c(C)c2ccc(OC(=O)c3ccco3)cc2oc1=O	i	439*	i	-1	736*	741*
CC(=O)NCc1ccc(OCCCN2CCC(C(O)(c3ccccc3)c3ccccc3)CC2)cc1	-6	0	-28	.	.	.
Cc1ccc(C)c(-n2c3nc(=O)[nH]c(=O)c-3cc3cc([N+](=O)[O-])ccc32)c1	-38	2	-126	-7	.	.
COc1cccc2[nH]c3c(N4CCC5(CC4)OCCO5)ncnc3c12	i	39*	i	1	38*	45*
COc1cc(/C=C/C(=O)OCC(=O)NCc2cccs2)ccc1OC(F)F	1	1	7	1	.	.
CCCCN(CC)CCNC(=O)c1cc2c(=O)[nH]c3ccc(C)cc3c2s1	-330	16*	i	-2	-47	-54
CN1CCN(NC(=O)c2cc(-c3ccc(Cl)s3)nc3ccccc23)CC1	-387	26*	i	0	-33	-24
Cc1nccc(-c2sc(-c3cccs3)nc2C)n1	i	41*	i	-9	20*	21*
Cc1cc(N2CCCC2)nc2ccc(NC(=S)NCCCOC(C)C)cc12	-195	16*	i	4	14*	12*	K7 EDANS ctr=>70
Nc1ccc(-c2nc3c(Cl)c(N)ccc3[nH]2)cc1	i	70*	i	4	70*	77*
Cc1ccc(-n2c(SCC(=O)Nc3ccccc3-c3ccccc3)nnc2-c2ccccc2)cc1	4	0	15	.	.	.
O=C(Cc1ccc(NC(=O)C2CCCN(C(=O)c3ccccc3)C2)cc1)Nc1cccc(C(=O)N2CCCC2)c1 (stereo unspecified)	4	0	6	.	.	.
OCC1OC(C(N=Nc2ccccc2)=NNc2ccccc2)C(O)C1O (stereo unspecified)	-5	0	-24	.	.	.
O=C(Nc1nccs1)c1cc(N2CCOCC2)nc2ccccc12	-16	18*	-27	2	14*	12*
COc1ccccc1C1C=C(c2ccccc2)Nc2nnnn21 (stereo unspecified)	-6	21*	-33	2	16*	14*	K7 EDANS ctr=i
CC(C)c1ccc(NC(=O)C(c2ccc3c(c2)OCO3)N2CCC3(CC2)OCCO3)cc1 (stereo unspecified)	7	0	19	-1	.	.
CC1(C)CC(=O)C2=C(C1)c1c(ccc3ccccc13)NC2c1ccc(OCC(=O)O)cc1 (stereo unspecified)	i	36*	i	-3	23*	18*	K7 EDANS ctr=>23
Cc1[nH]c2ccccc2c1/C=N/Nc1nc(Nc2ccc(F)cc2)nc(N2CCOCC2)n1	-1	1	15	0	.	.
COC(=O)[C@]12C[C@H](CC(=O)NCc3cccc4ccccc34)C(=O)N(Cc3ccccc3)C1=C[C@H](C(C)(C)C)O[C@@H]2C	5	1	12	.	.	.
CC1(C)CC(=O)c2sc(NS(=O)(=O)c3ccccc3)nc2C1	-1	1	2	0	.	.
C=CCn1c(COc2ccc(C)cc2)nnc1SCC(=O)Nc1ccc(Oc2ccccc2)cc1	5	1	1	.	.	.
COc1ccccc1C1C2=C(CC(C)(C)CC2=O)N(CC(=O)O)C2=C1C(=O)CC(C)(C)C2	-269	21*	i	2	30*	34*
SMILES	ADAM17 inh	KLK7 zymogen act	ADAM10 inh	V-ATPase pH	KLK7 act conf	EDANS-DABCYL int	others
COC(=O)c1nc2nc(-c3cccs3)cc(C(F)(F)F)n2n1	i	205*	i	-4	63*	67*
Cc1nn(-c2ccccc2)c2c1cc1c(=O)n(C)c(=O)nc-1n2-c1ccccc1F	-345	13*	i	-1	18*	9.1*	K7 EDANS ctr=>70
COc1ccc(Cl)cc1CC1(C)C(=O)Nc2ccc(-c3ccccc3OC)cc21 (stereo unspecified)	6	0	5	.	.	.
COc1ccccc1NC(=O)OC1CC2CC1[C@H]1CCCCN1[C@H]2C (stereo partly specified)	-10	1	-88	.	.	.
Cn1ccc2c(-c3cccc(C=O)c3)cc3c(c21)C1CCC3O1 (stereo unspecified)	-1	17*	-18	.	15*	14*
COc1cccc(C2NC(c3cccc(OC)c3O)C(C)C(=O)C2C)c1O (stereo unspecified)	1	1	1	-4	.	.
CCc1c(C)c2ccc(OCC(=O)OC)cc2oc1=O	-148	20*	-477	6	22*	21*
CCOC(=O)[C@]12CCCCC/C=C\1N(Cc1ccc(OC)cc1)C(=O)[C@H]2CC(=O)NCC12CC3CC(CC(C3)C1)C2	3	0	8	.	.	.
COc1ccc2c3c([nH]c2c1)[C@H]1C[C@H]2[C@H](C[C@@H](O)[C@H](OC)[C@H]2C(=O)O)CN1CC3	-275	40*	i	-1	8	11*
Cc1ccc(Cn2c(C(CO)Nc3nc(-c4ccc(F)cc4)cs3)nc3ccccc32)cc1 (stereo unspecified)	1	0	0	0	.	.
Cc1cccc(C(=O)N=c2c(C#N)cc3c(=O)n4cccc(C)c4nc3n2Cc2ccco2)c1	i	27*	i	-2	16*	1	K7 EDANS ctr=i
Cc1cccc(N=c2oc3cc(O)ccc3cc2C(N)=O)c1	i	53*	i	7	27*	27*
COC(=O)C1=C(C)N(CC(C)C)C(=S)NC1c1ccc(Cl)cc1 (stereo unspecified)	0	0	-1	.	.	.
Cc1ccc2cc3cc(C(=O)NCCCN4CCCC4=O)oc3nc2c1	i	17*	i	3	9	7.5*
O=C(Cn1nnc(-c2ccncc2)n1)Nc1ccc(Oc2ccccc2)cc1	1	-1	-2	.	.	.
Nc1nnc(SCCCC(=O)c2ccc(Br)cc2)s1	-1	0	-4	1	.	.
COc1ccc(OC)c(/C=C/C(=O)OCC(=O)NCc2cccs2)c1	-43	15*	-165	2	9	21*
CNC(C)C#Cc1ccc2oc3cccc(OC)c3c(=O)c2c1 (stereo unspecified)	-135	34*	-413	2	8	12*
CCOC(=O)C1CSCCS(=O)(=O)N1Cc1cccc(F)c1 (stereo unspecified)	-2	0	-6	.	.	.
CN(C(=O)c1ccncc1)c1nnc(-c2cnccn2)s1	-4	33*	-15	0	77*	82*
S=c1[nH]nc(-c2ccncc2)n1/N=C/c1ccccc1	3	0	1	-2	.	.
CN(C(=O)C1CCCO1)c1nnc(-c2cnccn2)s1 (stereo unspecified)	-10	54*	-15	-1	39*	81*

Screening data deposited in PubChem BioAssay by several laboratories.
